# Results taken from paper PMC8384837, “Expanding the binding specificity for RNA recognition by a PUF domain”.
# Positions count from the first letter of the chain named.
# Assays:
# Experiment in all cases: yeast three-hybrid, YBZ-1, SC-Leu-His + 0.5 mM 3-AT, 4 days
# Details in all cases: tags: N-Gal4 AD-HA kept; label: inside an RPR1-promoter hybrid RNA with tandem MS2 sites; ssRNA
# PUM1 PUF domain R1-CWR = PUM1 PUF domain R1-CWR (Homo sapiens, UniProt Q14671 828-1176, S863C;R864W;Q867R)
# Outline: (§1)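 The interaction score is the log change in variant frequency from input to selection. Scores were computed in log2 with a pseudocount of 1 for absent variants, using Illumina sequencing of PCR-amplified repeat regions. The input came from four days on SC-Leu and the selection from four days on SC-Leu-His + 0.5 mM 3-AT. The cells were strain YBZ-1 (LexA–MS2 coat fusion, HIS3 reporter) co-expressing Pumilio-1 PUF domain libraries and matching RNA elements from a centromeric plasmid.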
# PUM1 PUF domain R6-CFY = biological target: T1, PUM1 PUF domain R6-CFY (Homo sapiens, UniProt Q14671 828-1176, N1043C;Y1044F;Q1047Y)
# T1 sequence: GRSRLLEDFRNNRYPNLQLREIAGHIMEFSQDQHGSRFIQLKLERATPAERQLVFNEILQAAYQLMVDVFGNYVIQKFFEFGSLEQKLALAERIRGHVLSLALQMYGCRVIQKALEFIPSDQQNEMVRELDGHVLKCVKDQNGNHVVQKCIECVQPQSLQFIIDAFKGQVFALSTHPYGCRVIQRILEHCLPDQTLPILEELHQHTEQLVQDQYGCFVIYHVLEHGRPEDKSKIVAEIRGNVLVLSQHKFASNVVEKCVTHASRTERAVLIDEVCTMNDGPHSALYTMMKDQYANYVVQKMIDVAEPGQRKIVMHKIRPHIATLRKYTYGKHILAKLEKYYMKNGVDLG
# Outline: as §1
# PUM1 PUF domain R4-GPS = PUM1 PUF domain R4-GPS (Homo sapiens, UniProt Q14671 828-1176, N971G;H972P;Q975S)
# Outline: as §1
# PUM1 PUF domain R5-DFA = PUM1 PUF domain R5-DFA (Homo sapiens, UniProt Q14671 828-1176, C1007D;R1008F;Q1011A)
# Outline: as §1
# PUM1 PUF domain R3-RRR = PUM1 PUF domain R3-RRR (Homo sapiens, UniProt Q14671 828-1176, C935R;Q939R)
# Outline: as §1
# PUM1 PUF domain R7-RTL = PUM1 PUF domain R7-RTL (Homo sapiens, UniProt Q14671 828-1176, S1079R;N1080T;E1083L)
# Outline: as §1
# PUM1 PUF domain R7-RRA = PUM1 PUF domain R7-RRA (Homo sapiens, UniProt Q14671 828-1176, S1079R;N1080R;E1083A)
# Outline: as §1
# PUM1 PUF domain R8-HYP = PUM1 PUF domain R8-HYP (Homo sapiens, UniProt Q14671 828-1176, N1122H;Q1126P)
# Outline: as §1
# PUM1 PUF domain R4-THP = PUM1 PUF domain R4-THP (Homo sapiens, UniProt Q14671 828-1176, N971T;Q975P)
# Outline: as §1
# PUM1 PUF domain R6-AYQ = biological target: T2, PUM1 PUF domain R6-AYQ (Homo sapiens, UniProt Q14671 828-1176, N1043A)
# T2 sequence: T1 sequence with C216A, F217Y, Y220Q
# Outline: as §1
# Chain of PUM1 PUF domain R4-GPS (Q14671 828-1176 N971G/H972P/Q975S): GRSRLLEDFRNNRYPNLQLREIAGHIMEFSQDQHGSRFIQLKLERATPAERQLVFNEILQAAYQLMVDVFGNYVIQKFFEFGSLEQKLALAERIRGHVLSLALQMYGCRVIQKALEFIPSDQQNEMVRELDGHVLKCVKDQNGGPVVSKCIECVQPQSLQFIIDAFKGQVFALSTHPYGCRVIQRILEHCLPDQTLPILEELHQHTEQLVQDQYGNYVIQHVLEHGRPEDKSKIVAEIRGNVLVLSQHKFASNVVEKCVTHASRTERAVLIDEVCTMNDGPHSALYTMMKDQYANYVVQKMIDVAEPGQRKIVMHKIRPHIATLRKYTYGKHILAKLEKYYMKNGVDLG
# Chain of PUM1 PUF domain R8-HYP (Q14671 828-1176 N1122H/Q1126P): as the sequence (Q14671 828-1176 N971G/H972P/Q975S) above, with G144N, P145H, S148Q, N295H, Q299P counted along it
# Chain of PUM1 PUF domain R3-RRR (Q14671 828-1176 C935R/Q939R): as the sequence (Q14671 828-1176 N971G/H972P/Q975S) above, with C108R, Q112R, G144N, P145H, S148Q counted along it
sequence,measurement,setting,value
GGCUAGAACUAGUGGAUCCCCCGGCGCCCGGCGGCUCGAGCCCGGGUAAGUGUAAAUGGUCUGCAUGCCGCCGGGCGCCAUGCCUGCAGGUCGACUCUAGAAAACAUG,binding signal,PUM1 PUF domain R1-CWR,1.23 log2 enrichment (interaction score)
GGCUAGAACUAGUGGAUCCCCCGGCGCCCGGCGGCUCGAGCCCGGGUAAGUGUAAAUAGUCUGCAUGCCGCCGGGCGCCAUGCCUGCAGGUCGACUCUAGAAAACAUG,binding signal,PUM1 PUF domain R6-CFY,2.39 log2 enrichment (interaction score)
same,binding signal,PUM1 PUF domain R4-GPS,4.4 log2 enrichment (interaction score)
same,binding signal,PUM1 PUF domain R5-DFA,4.36 log2 enrichment (interaction score)
GGCUAGAACUAGUGGAUCCCCCGGCGCCCGGCGGCUCGAGCCCGGGUAAGUGUAAUUAGUCUGCAUGCCGCCGGGCGCCAUGCCUGCAGGUCGACUCUAGAAAACAUG,binding signal,PUM1 PUF domain R3-RRR,3.73 log2 enrichment (interaction score)
GGCUAGAACUAGUGGAUCCCCCGGCGCCCGGCGGCUCGAGCCCGGGUAAGUGUACAUAGUCUGCAUGCCGCCGGGCGCCAUGCCUGCAGGUCGACUCUAGAAAACAUG,binding signal,PUM1 PUF domain R4-GPS,1.84 log2 enrichment (interaction score)
GGCUAGAACUAGUGGAUCCCCCGGCGCCCGGCGGCUCGAGCCCGGGUAAGUUUAAAUAGUCUGCAUGCCGCCGGGCGCCAUGCCUGCAGGUCGACUCUAGAAAACAUG,binding signal,PUM1 PUF domain R7-RTL,3.26 log2 enrichment (interaction score)
same,binding signal,PUM1 PUF domain R7-RRA,3.23 log2 enrichment (interaction score)
GGCUAGAACUAGUGGAUCCCCCGGCGCCCGGCGGCUCGAGCCCGGGUAAGGGUAAAUAGUCUGCAUGCCGCCGGGCGCCAUGCCUGCAGGUCGACUCUAGAAAACAUG,binding signal,PUM1 PUF domain R8-HYP,2.77 log2 enrichment (interaction score)
GGCUAGAACUAGUGGAUCCCCCGGCGCCCGGCGGCUCGAGCCCGGGUAAGUCUAAAUAGUCUGCAUGCCGCCGGGCGCCAUGCCUGCAGGUCGACUCUAGAAAACAUG,binding signal,PUM1 PUF domain R7-RRA,5.23 log2 enrichment (interaction score)
GGCUAGAACUAGUGGAUCCCCCGGCGCCCGGCGGCUCGAGCCCGGGUAAGCGUAAAUAGUCUGCAUGCCGCCGGGCGCCAUGCCUGCAGGUCGACUCUAGAAAACAUG,binding signal,PUM1 PUF domain R8-HYP,5.46 log2 enrichment (interaction score)
GGCUAGAACUAGUGGAUCCCCCGGCGCCCGGCGGCUCGAGCCCGGGUAAGUGUAAAUCGUCUGCAUGCCGCCGGGCGCCAUGCCUGCAGGUCGACUCUAGAAAACAUG,binding signal,PUM1 PUF domain R1-CWR,6.18 log2 enrichment (interaction score)
GGCUAGAACUAGUGGAUCCCCCGGCGCCCGGCGGCUCGAGCCCGGGUAAGUGUAUAUAGUCUGCAUGCCGCCGGGCGCCAUGCCUGCAGGUCGACUCUAGAAAACAUG,binding signal,PUM1 PUF domain R4-THP,2.79 log2 enrichment (interaction score)
same,binding signal,PUM1 PUF domain R4-GPS,2.94 log2 enrichment (interaction score)
GGCUAGAACUAGUGGAUCCCCCGGCGCCCGGCGGCUCGAGCCCGGGUAAGUGAAAAUAGUCUGCAUGCCGCCGGGCGCCAUGCCUGCAGGUCGACUCUAGAAAACAUG,binding signal,PUM1 PUF domain R6-CFY,1.54 log2 enrichment (interaction score)
same,binding signal,PUM1 PUF domain R6-AYQ,4.26 log2 enrichment (interaction score)
